Jurkat NFkB inh = inhibitors of the PMA/ionomycin-induced NF-kB reporter in Jurkat cells; PMA/ionomycin-induced NF-kB luciferase reporter, luminescence; inhibition, % at 4 µM; 0.53% of 330,000 active; in the data active means inhibition above about 50%
COUP-TFII inh = blocks human COUP-TFII nuclear receptor; 0.7% of 370,000 active; AID 686940; inhibition, % at 8.6 µM; HEK293T NGFI-A luciferase reporter, luminescence; P24468;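 active means inhibition above a per-plate cutoff, mean inhibition of test wells between control levels plus 3 SD, cut at about 38% in these data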;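 further: cells cotransfected with COUP-TFII expression vector driving the NGFI-A reporter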
Target sequence (P24468 whole entry, looked up): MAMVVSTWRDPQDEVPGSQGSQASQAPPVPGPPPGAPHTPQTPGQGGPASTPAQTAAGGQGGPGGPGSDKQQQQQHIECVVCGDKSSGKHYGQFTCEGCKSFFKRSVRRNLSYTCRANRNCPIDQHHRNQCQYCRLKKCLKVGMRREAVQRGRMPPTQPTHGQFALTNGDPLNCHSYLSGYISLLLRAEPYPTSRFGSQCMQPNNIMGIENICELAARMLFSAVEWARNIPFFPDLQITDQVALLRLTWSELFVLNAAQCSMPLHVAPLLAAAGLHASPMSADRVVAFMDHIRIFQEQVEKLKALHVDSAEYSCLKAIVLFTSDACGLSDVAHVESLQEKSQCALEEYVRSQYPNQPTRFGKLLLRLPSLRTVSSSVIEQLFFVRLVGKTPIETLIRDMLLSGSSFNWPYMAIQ
697 NFkB inh = lowers PMA/ionomycin-induced NF-kB signal in 697 B cells | 697 B-cell NF-kB luciferase reporter, 16 h | inhibition, % at 4 µM | 0.33% of 330,000 active | AID 435022; in the data active means inhibition above about 35%
Gli-Sufu antag = blocks Gli-Sufu signaling in a luciferase reporter | Sufu-KO-LIGHT fibroblasts, Gli luciferase reporter luminescence | inhibition, % at 5 µM | 0.74% of 340,000 active | AID 588413;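 active means inhibition above about 55%, limit read from the data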
GalR3 antag = blocks the human galanin receptor 3. O60755. HEK293 GalR3-CNG cAMP membrane potential fluorescence; galR3 body fused to GalR1 C-terminus. 0.44% of 360,000 active. AID 651719. inhibition, % at 3 µM;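 active means inhibition above the screen-wide average plus 3 SD, cut at about 13% in these data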;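 further: forskolin and galanin both at EC90 stimulate the cells; cAMP rise reported by CNG channel membrane potential dye signal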
Target sequence (O60755 1-299 limits assumed): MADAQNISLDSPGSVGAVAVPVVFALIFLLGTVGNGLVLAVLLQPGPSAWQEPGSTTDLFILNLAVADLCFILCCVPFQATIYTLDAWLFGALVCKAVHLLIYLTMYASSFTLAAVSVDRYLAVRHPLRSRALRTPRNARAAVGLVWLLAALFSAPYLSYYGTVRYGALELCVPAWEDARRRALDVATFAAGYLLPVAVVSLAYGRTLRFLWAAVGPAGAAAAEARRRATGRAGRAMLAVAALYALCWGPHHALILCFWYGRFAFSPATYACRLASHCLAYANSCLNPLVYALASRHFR
Gli-Sufu confirm = Gli-SUFU antagonism confirmation, single concentration; shares compounds with Gli-Sufu antag; Sufu-KO-LIGHT cells, Gli luciferase reporter, luminescence; inhibition, % at 5 µM; 40% of 2,500 active; AID 602428;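 active means mean inhibition at 5 µM reaching about 45%, limit read from the data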
SufuKO cytotox = counter-screen for Gli-SUFU antagonists: cytotoxicity; shares compounds with Gli-Sufu antag; Sufu-KO-LIGHT cells cytotoxicity, ATP luminescence; cytotoxicity, % at 5 µM; 32% of 2,500 active; AID 651994;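 active means mean cytotoxicity at 5 µM above about 25%, limit read from the data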;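 further: cells exposed to compound overnight for roughly 16 to 18 hours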
Wnt3a cs = Wnt3a reporter inhibition counter-screen | inhibition, % at 6.25 µM | Wnt-LIGHT cells, Wnt3a-driven luciferase reporter, luminescence | 20% of 2,500 active | shares compounds with Gli-Sufu antag;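 active means mean inhibition above about 25%, limit read from the data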
GalR3 antag conf = confirmation of human galanin receptor 3 antagonists | shares compounds with GalR3 antag | AID 652245 | 59% of 1,600 active | inhibition, % at 3 µM | HEK293 GalR3 CNG cAMP biosensor, membrane potential fluorescence; galR3 fused to GalR1 carboxy tail; challenged with forskolin and galanin at EC90;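 active means inhibition above the primary screen's cutoff, the mean inhibition of all screened compounds plus 3 SD, cut at about 13% in these data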
CNG parental = parental cell agonism counter-screen for GalR3 antagonists; 10% of 1,600 active; AID 652268; shares compounds with GalR3 antag; HEK293-CNG parental cells, cAMP membrane potential fluorescence; normalised: DMSO wells 0%, forskolin wells 100%; activation, % at 3 µM; in the data active means activation above about 1.3%
VP16 Luc counter = counter-screen for COUP-TFII antagonists: inhibitors of VP16. HEK293 Gal4-VP16 luciferase reporter, luminescence. shares compounds with COUP-TFII inh. 25% of 2,500 active. inhibition, % at 8.5 µM; in the data active means inhibition above about 13%
NR2F2 inh conf = confirmation of human COUP-TFII (NR2F2) inhibitors. AID 687008. shares compounds with COUP-TFII inh. 45% of 2,500 active. HEK293 NGFI-A luciferase reporter, luminescence. inhibition, % at 8.5 µM;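 active means mean inhibition over three repeats above a set limit taken from the earlier primary screen, cut at about 38% in these data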
Numbers stand for hits; 0 = inactive; - = not tested or not shown; ! = repeats disagree. Shown are actives, neighbours in structure and some others; about 2% of the full set was active somewhere.

SMILES | Jurkat NFkB inh | COUP-TFII inh | 697 NFkB inh | Gli-Sufu antag | GalR3 antag | Gli-Sufu confirm | SufuKO cytotox | Wnt3a cs | VP16 Luc counter | NR2F2 inh conf | others
O=S(=O)(c1cc(C(F)(F)F)ccc1Cl)N1CCN(c2ncnc3ccccc23)CC1 | 0 | 42 | 0 | 61 | 0 | 61 | 0 | 44 | 15 | 60
COc1cc(C(=O)NC2CCCc3c2cnn3-c2ccccc2F)cc(OC)c1OC (stereo not given) | 0 | 46 | 0 | 61 | 0 | 48 | 34 | 0 | 0 | 0
CN1C2=N[C@H](c3ccccc3Br)CC(=O)N2/C(=C\c2ccccc2)[C@@H]1c1ccccc1 | - | 0 | - | - | - | - | - | - | - | -
CCCCOCCCNc1ncnc2c1[nH]c1ccccc12 | 0 | 66 | 0 | 81 | 0 | 82 | 27 | 0 | 14 | 63
COc1ccc(CC(=O)Nc2ccncc2Cl)cc1 | 0 | 51 | 0 | 66 | 63 | 54 | 26 | 31 | 0 | 0 | GalR3 antag conf=49;CNG parental=0
NC(=O)c1c(-c2ccc(Cl)cc2Cl)csc1NC(=O)Cc1ccccc1 | - | 73 | - | 56 | 95 | 62 | 0 | 0 | 0 | 54 | GalR3 antag conf=113;CNG parental=0
Cc1cccc(NC(=O)c2onc3c2CCCC3)c1C | 0 | 0 | 0 | 0 | 0 | - | - | - | - | -
CCC[N+]1(CC#CCC(c2ccccc2)c2ccccc2)CCCCC1 | 0 | 52 | 0 | 84 | 0 | 88 | 49 | 36 | 0 | 0
CCCCOC(=O)c1[nH]c2c(c1C)C(=O)CC(c1cc(OC)c(OC)c(OC)c1)C2 (stereo not given) | 0 | 71 | 0 | 0 | 0 | 60 | 0 | 0 | 0 | 63
Cc1ccccc1NCC(=O)N/N=C/c1ccc[nH]1 | - | 0 | - | - | - | - | - | - | - | -
FC(F)(F)c1cccc(N2CCN(C3=Nc4ccccc4Sc4ccccc43)CC2)c1 | - | 0 | - | - | - | - | - | - | - | -
O=C(Cc1ccc(Cl)cc1Cl)Nc1ccncc1Cl | 0 | 40 | 0 | 73 | 45 | 49 | 0 | 32 | 0 | 42 | GalR3 antag conf=67;CNG parental=0
O=C(CN1C(=O)c2ccccc2S1(=O)=O)c1ccc(F)cc1 | 0 | 40 | 0 | 76 | 0 | 83 | 0 | 91 | 0 | 0
O=P(CCCCCCCCCP(=O)(c1ccccc1)c1ccccc1)(c1ccccc1)c1ccccc1 | 0 | 0 | 0 | 0 | 0 | - | - | - | - | -
CCc1cc2c(nc1CC)CCCN2S(=O)(=O)c1c(C)noc1C | - | 0 | - | - | 0 | - | - | - | - | -
O=C(C1CCC1)N1CCN(c2ccnc3cc(Cl)ccc23)CC1 | 0 | 0 | 0 | 0 | 0 | - | - | - | - | -
CCN(Cc1ccccc1)S(=O)(=O)c1ccc(F)cc1 | 0 | 0 | 0 | 0 | 0 | - | - | - | - | -
CCn1c2ccccc2c2cc(CN3CCN(C(=O)c4ccco4)CC3)ccc21 | 0 | 0 | 0 | 0 | 0 | - | - | - | - | -
COc1cc(C(=O)N2CCN(c3ncnc4sc(C)c(C)c34)CC2)cc(OC)c1OC | 0 | 48 | 0 | 57 | 0 | 54 | 31 | 0 | 0 | 48
CCOc1ccc(C2NC(=O)Cc3cc(OC)c(OC)cc32)cc1 (stereo not given) | 0 | 0 | 0 | 0 | 0 | - | - | - | - | -
N=c1c2c(-c3ccccc3)c(-c3ccccc3)n(CCc3ccccc3)c2ncn1C1CCC(O)CC1 (stereo not given) | - | 0 | - | - | - | - | - | - | - | -
Cc1nnsc1C(=O)NC1CCCc2c1cnn2-c1cc(F)cc(F)c1 (stereo not given) | 0 | 0 | 0 | 0 | 0 | - | - | - | - | -
COc1ccc(S(=O)(=O)Nc2ccccc2Cl)cc1NC(C)=O | 0 | 0 | 0 | 0 | 0 | 0 | 0 | 0 | - | -
COc1ccccc1OCCn1cc(/C=N/NC(=O)c2ccncc2)c2ccccc21 | 0 | 0 | 0 | 0 | 0 | - | - | - | - | -
CN(C)CCCN1C(=O)C2CCc3[nH]c4ccccc4c3C2C1=O (stereo not given) | 0 | 0 | 0 | 0 | 0 | 0 | 0 | 0 | - | -
SMILES | Jurkat NFkB inh | COUP-TFII inh | 697 NFkB inh | Gli-Sufu antag | GalR3 antag | Gli-Sufu confirm | SufuKO cytotox | Wnt3a cs | VP16 Luc counter | NR2F2 inh conf | others
Cc1cc(NC2CCCCC2)nc(NCc2ccccc2)n1 | 0 | 52 | 0 | 80 | 0 | 58 | 34 | 0 | 0 | 0
S=C(NCc1ccc(Cl)cc1)Nc1ccncc1 | 0 | 58 | 0 | 63 | 0 | 49 | 0 | 36 | 17 | 44
COc1ccccc1-n1c(-c2ccccc2)c[n+]2c1CCc1ccccc1-2 | 0 | 71 | 0 | 81 | 53 | 87 | 0 | 32 | 18! | 63 | GalR3 antag conf=68!;CNG parental=1.6
Cc1ccc(C2CC(C(F)(F)F)n3nc(C(=O)NCc4c(C)nn(C)c4C)c(Cl)c3N2)cc1 (stereo not given) | 0 | 45 | 0 | 0 | 0 | 54 | 32 | 0 | 0 | 0
CCCCNC(=O)C1CCCN1C(=O)NCc1ccccc1OC (stereo not given) | - | 0 | - | - | - | - | - | - | - | -
CN1CCN(C(=O)c2cc3ccccc3[nH]2)CC1 | 0 | 0 | 0 | 0 | 0 | 0 | 0 | 0 | - | -
COc1cccc(-c2nnc(SCC(=O)Nc3ccc(Oc4ccccc4)cc3)n2Cc2ccco2)c1 | - | 0 | - | - | - | - | - | - | - | -
O=C(Cc1ccc(Cl)cc1Cl)Nc1ccncc1 | 0 | 50 | 0 | 0 | 0 | 0 | 0 | 0 | 0 | 0
C(=NN1CCCCCC1)c1ccc2ccccc2n1 | - | 95 | - | 68 | 0 | 89 | 73 | 106 | 89 | 104
CSC1SCC2C(=O)N(C)C(C(C)C)C(=O)OCC(NC(=O)c3cnc4ccccc4n3)C(=O)NC(C)C(=O)N(C)C1C(=O)N(C)C(C(C)C)C(=O)OCC(NC(=O)c1cnc3ccccc3n1)C(=O)NC(C)C(=O)N2C (stereo not given) | - | 51 | - | 80 | 0 | 85 | 73 | 102 | 29 | 38
Cc1nn(C(C)C)c(C)c1CN1CCCC(C(=O)c2cccc(OC(C)C)c2)C1 (stereo not given) | 0 | 37 | 0 | 59 | 0 | 0 | 0 | 0 | 0 | 0
CC(C)(C)c1ccc(C2CC2C(=O)N/N=C\c2ccc[nH]2)cc1 (stereo not given) | 0 | 42 | 0 | 88 | 0 | 92 | 0 | 43 | 0 | 64
C=CCOC(=O)C1=C(C)NC(C)=C(C(=O)OCC=C)C1c1ccc(C)o1 | 0 | 0 | 0 | 0 | 0 | - | - | - | - | -
Cc1nnsc1C(=O)NC1CCCc2c1cnn2-c1ccc(F)cc1F (stereo not given) | 0 | 64 | 0 | 65 | 105 | 56 | 0 | 0 | 0 | 66 | GalR3 antag conf=103;CNG parental=0

From PubChem
